# Screening data as filed in PubChem.
# The list is not random: actives were taken first. Their share in the collection is about 3%.
# A1 inh: caspase 3/7 activation in MEF A1-2A-BIM cells, primary screen, A1 inhibitor project, cell-based, luminescence, HTS; Caspase-Glo 3/7 luminescence, 3 h; percent of clofoctol response, vehicle zero; 330,000 compounds, 0.066% hits; caspase activation, % (concentration not given with the values);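 active = over half of replicate activation scores above 10%, or exactly half above 10 with the replicate mean above 10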
# CHT inh: inhibitors of human choline transporter CHT; High affinity choline transporter 1 (Homo sapiens), Q9GZV3; CHT-expressing cells, membrane potential dye, choline response; active compounds read low; B-score at 10 µM; 310,000 compounds, 0.86% hits;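 active = B-score over 3 SD under the library average, and starting fluorescence ratio not unusually high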;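 also: choline stimulus applied at its EC90 after an EC20 pre-addition; B-score computed on integrated fluorescence ratio after choline addition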
# Target sequence (Q9GZV3 whole entry, looked up): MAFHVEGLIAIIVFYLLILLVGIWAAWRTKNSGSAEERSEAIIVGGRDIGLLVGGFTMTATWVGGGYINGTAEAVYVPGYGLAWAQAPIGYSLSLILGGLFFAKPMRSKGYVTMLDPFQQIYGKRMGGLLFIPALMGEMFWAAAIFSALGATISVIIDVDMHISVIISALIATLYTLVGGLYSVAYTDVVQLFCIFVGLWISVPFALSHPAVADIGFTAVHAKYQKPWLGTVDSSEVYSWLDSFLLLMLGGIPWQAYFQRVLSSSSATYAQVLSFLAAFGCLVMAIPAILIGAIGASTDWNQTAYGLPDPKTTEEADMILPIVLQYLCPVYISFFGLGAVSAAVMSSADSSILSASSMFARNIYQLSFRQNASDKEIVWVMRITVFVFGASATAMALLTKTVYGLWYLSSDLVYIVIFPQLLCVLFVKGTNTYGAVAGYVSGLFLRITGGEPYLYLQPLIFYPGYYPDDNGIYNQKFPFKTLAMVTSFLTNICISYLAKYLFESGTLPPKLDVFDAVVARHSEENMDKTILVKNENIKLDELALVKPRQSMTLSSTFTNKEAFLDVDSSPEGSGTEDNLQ
# SUMO Mot1 rescue: yeast Mot1-301 growth rescue at high temperature, primary screen, SUMOylation pathway inhibitor project, S. cerevisiae, ATP luminescence, 38.5C | S. cerevisiae Mot1-301 growth rescue; percent above DMSO median, 100 means doubled | growth rescue, % at 18.8 µM | 320,000 compounds, 1% hits | AID 2716, 2010;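 active = every valid replicate shows activation above 250% relative to neutral control wells; inactive = the rest, any valid replicate at or below 250%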;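 also: OY570 slx delta 5 strain wells were the positive control but not used for scaling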
# NALP3 yeast inh: NALP3 inflammasome inhibitors in reconstituted yeast, primary screen, luminescence, uHTS; Yeast reconstituted NLRP3/ASC/caspase-1, beta-gal luminescence, 24 h; 330,000 compounds, 0.39% hits; inhibition, % at 10 µM;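 active = inhibition of 50% or more; inactive = inhibition below 50%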;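 also: plate controls were induced DMSO wells for no effect and uninduced yeast grown without galactose for full effect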
# NALP1 inh: NALP1 inflammasome inhibitors in reconstituted yeast, colorimetric, S. cerevisiae, triplicate retest; inhibition, % at 10 µM; 280,000 compounds, 0.61% hits; S. cerevisiae NALP1/ASC/caspase-1 growth, X-gal OD620, 72 h; AID 2071, 2009; in the data active = inhibition mostly above about 24%, no sharp cut-off; inactive = mostly below about 32%
# CHT PAM: CHT positive allosteric modulators, primary screen, cell-based, membrane potential dye, choline EC20. B-score at 10 µM. CHT-expressing cells; active compounds read high; LV-AA mutant CHT in HEK293 cells. AID 488977, 2010. High affinity choline transporter 1 (Homo sapiens), Q9GZV3. 310,000 compounds, 0.49% hits;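 active = initial fluorescence not abnormally high and integrated response B-score, plate-corrected, over 3 SD above library mean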
# CHT activ conf: CHT activators, confirmation, cell-based, membrane potential dye, duplicate | shares compounds with CHT PAM | CHT-expressing cells, membrane potential dye fluorescence (FDSS); % of choline EC20–EC90 response window; HEK293 expressing CHT LV-AA mutant; choline added at its EC20 | activation, % at 10 µM | 2,500 compounds, 91% hits | AID 504833, 2011;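 active = primary screen active, with duplicate mean activation above negative control mean plus 3 SD, cut at about 11% in these data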
# HEK293 MP dye: membrane potential response in parental HEK293 cells, counter-screen for CHT activator project, cell-based, membrane potential dye; AID 623908, 2012; ratio readout change at 10 µM, hits read low; 2,500 compounds, 62% hits; shares compounds with CHT PAM; membrane potential dye fluorescence (FDSS); measured after EC20 choline addition;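 active = duplicate-averaged ratio beyond 3 SD from buffer wells, up or down, though filed actives are nearly all decreases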
# * hit, by the source's call; i = inactive; x = no result shown.
SMILES,A1 inh,CHT inh,SUMO Mot1 rescue,NALP3 yeast inh,NALP1 inh,CHT PAM,CHT activ conf,HEK293 MP dye
Cc1ccc(NC(=O)COC(=O)c2nn(C)c(=O)c3ccccc23)cc1F,1,x,-4,-2,x,x,x,x
COc1ccc(CCn2c(=N)c(C(=O)NC3CCCCC3)cc3c(=O)n4ccccc4nc32)cc1,0,i,81,11,21,i,43*,-48*
Cn1c(=O)c2c(nc(CN3CCN(c4cccc(Cl)c4)CC3)n2CCc2ccccc2)n(C)c1=O,0,i,-3,26,x,9.3*,24*,i
Cc1ccc(CNC(=O)C2CCCN2C(=O)Nc2ccc(F)cc2)cc1 (configuration not stated),1,i,-4,30,7,i,x,x
Cc1ccc(COn2c(-c3ccc(Cl)cc3Cl)nc3ncccc32)cc1,1,i,x,7,-7,6.6*,31*,i
CCOc1ncccc1C(=O)NCCc1ccc(Cl)cc1,-1,i,-4,2,25,i,x,x
COc1ccc(OC)c(Cc2nnc(CCC(=O)NC3CCCCC3)o2)c1,1,i,-11,-2,-5,i,x,x
O=C(Nc1ccccc1C(=O)NCCCN1CCOCC1)c1ccc(F)cc1F,0,i,-7,-4,13,i,x,x
Cc1ccc(C)c(S(=O)(=O)NC(C)CCc2ccccc2)c1 (configuration not stated),0,i,-16,16,4,i,x,x
CCOc1cc(NC(=O)c2ccco2)c(OCC)cc1NC(=O)c1ccco1,1,i,-11,15,4,11*,21*,i
CN(CC(=O)Nc1cccc(F)c1)C(=O)/C=C/c1cn(Cc2ccccc2)nc1-c1cccnc1,0,i,22,-3,x,i,x,x
COc1ccccc1N1CCN(CCCCNC(=O)c2ccc3ccccc3c2)CC1,1,i,-1,18,x,7.6*,36*,-21*
CCN(CC)c1ccc([C@H]2[C@@H]3CCCC[C@]3(O)CCN2CC(=O)NCc2ccco2)cc1,0,i,-9,21,x,i,x,x
C=CCOC(=O)c1ccc(-n2cncn2)nc1,0,i,-4,-4,12,i,21*,i
Cc1oc(-c2ccc(Cl)cc2)nc1CN1CCCC(C(=O)NC2CC2)C1 (configuration not stated),-1,i,-5,5,11,i,x,x
COc1ccccc1N1CCN(C2=Nc3cccc4cccc2c34)CC1,0,i,7,21,18,i,39*,-58*
CCN(CC)C(=O)C1CCN(Cc2cn(C)nc2-c2ccc(Oc3ccccc3)cc2)CC1,0,i,22,15,3,i,1,i
COc1ccc(C2c3cc(OC)c(OC)cc3CCN2C(=O)c2cccc([N+](=O)[O-])c2)cc1OC (configuration not stated),0,i,-16,0,1,i,29*,i
COc1ccc(C(=O)CCc2ccccc2)c(O)c1,-1,i,-6,33,x,i,x,x
